Assay results as given in PubChem BioAssay (NCATS).
Several values for one entry are separate records, joined by “and”; a condition that tells them apart may be missing. Identical values can stand only once. Results filed as inconclusive are left out. Activity calls are given as the source filed them. Unless noted, calls follow the shape of the full dose curve.

Legend:
[1] = molecular target: Bile acid receptor (Homo sapiens) (UniProt Q96RI1); assay: qHTS assay for small molecule agonists of farnesoid X receptor signaling (AID 588527); details: HEK293T FXR-UAS-bla, beta-lactamase ratio, 16 h; activation: stronger effect = higher value;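 also: series mostly up to about 77 µM; 0% = vehicle basal and 100% = reference agonist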
Chain of Bile acid receptor (Homo sapiens) (Q96RI1 whole entry, looked up): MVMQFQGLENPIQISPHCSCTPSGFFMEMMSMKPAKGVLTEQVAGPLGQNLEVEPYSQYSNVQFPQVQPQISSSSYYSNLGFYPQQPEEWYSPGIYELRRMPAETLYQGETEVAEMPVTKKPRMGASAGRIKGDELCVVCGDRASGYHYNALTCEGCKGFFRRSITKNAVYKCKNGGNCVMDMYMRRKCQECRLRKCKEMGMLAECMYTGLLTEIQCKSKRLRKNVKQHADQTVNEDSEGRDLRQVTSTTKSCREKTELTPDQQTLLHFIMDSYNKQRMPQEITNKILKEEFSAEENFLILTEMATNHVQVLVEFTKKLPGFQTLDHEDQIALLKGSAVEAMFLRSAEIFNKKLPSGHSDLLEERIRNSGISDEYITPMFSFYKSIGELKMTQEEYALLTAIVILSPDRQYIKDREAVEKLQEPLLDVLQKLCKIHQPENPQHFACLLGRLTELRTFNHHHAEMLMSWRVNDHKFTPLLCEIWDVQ
Method in brief: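 Read-out: beta-lactamase reporter fluorescence with CCF4 substrate in GeneBLAzer FXR-UAS-bla HEK293T cells, after 16 h compound exposure at 37 C. Response scaled between DMSO basal (0%) and chenodeoxycholic acid at 100 uM (100%).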

[2] = molecular target: Peroxisome proliferator-activated receptor delta (Homo sapiens) (UniProt Q03181); assay: qHTS assay for small molecule agonists of peroxisome proliferator-activated receptor delta signaling (AID 588534);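 also: 0% = DMSO basal wells and 100% = positive control agonist at 10 µM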
Chain of Peroxisome proliferator-activated receptor delta (Homo sapiens) (Q03181 whole entry, looked up): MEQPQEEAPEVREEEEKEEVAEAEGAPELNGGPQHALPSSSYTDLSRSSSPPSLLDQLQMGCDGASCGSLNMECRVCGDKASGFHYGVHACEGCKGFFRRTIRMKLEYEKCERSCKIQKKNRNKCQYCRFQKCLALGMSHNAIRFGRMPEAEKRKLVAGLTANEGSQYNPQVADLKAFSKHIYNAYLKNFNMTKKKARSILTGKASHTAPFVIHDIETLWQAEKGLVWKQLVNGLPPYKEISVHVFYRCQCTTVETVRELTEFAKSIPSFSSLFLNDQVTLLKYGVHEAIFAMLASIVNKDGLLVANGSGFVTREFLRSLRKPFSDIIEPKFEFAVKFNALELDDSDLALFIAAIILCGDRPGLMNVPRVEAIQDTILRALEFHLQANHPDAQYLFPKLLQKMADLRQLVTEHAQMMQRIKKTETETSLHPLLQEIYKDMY
Method in brief: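 Agonist-mode beta-lactamase reporter readout (CCF4 dye, 2 h at RT) after 18 h at 37 °C exposure to a titration; Hill-equation fitting gave EC50 and maximal response.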

[3] = qHTS for Inhibitors of the Functional Ribonucleoprotein Complex (vRNP) of Lassa (LASV) Arenavirus: LASV Primary Screen - GLuc reporter signal (AID 1347082; calls by dose curve; tested in HEK293 reporter line; also: series mostly up to about 57 µM; % is scaled to controls: 0 for no effect and ±100 for the full control effect; nearly all actives have a fitted effect of over 60% in size)
[4] = qHTS for Inhibitors of the Functional Ribonucleoprotein Complex (vRNP) of Lassa (LASV) Arenavirus: Viability assay - alamar blue signal for LASV Primary Screen (AID 1347083; calls by dose curve; tested in HEK293 reporter line; also: series mostly up to about 57 µM; % is scaled to controls: 0 for no effect and ±100 for the full control effect; nearly all actives have a fitted effect of over 80% in size)
[5] = qHTS for Inhibitors of the Functional Ribonucleoprotein Complex (vRNP) of Lymphocytic Choriomeningitis Arenaviruses (LCMV): Viability assay - alamar blue signal for LCMV Primary Screen (AID 1347085; calls by dose curve; tested in HEK293 reporter line; also: series mostly up to about 57 µM; % is scaled to controls: 0 for no effect and ±100 for the full control effect; nearly all actives have a fitted effect of over 80% in size)
[6] = molecular target: Nucleoprotein (Lymphocytic choriomeningitis virus (strain Armstrong)) (UniProt P09992); assay: qHTS for Inhibitors of the Functional Ribonucleoprotein Complex (vRNP) of Lymphocytic Choriomeningitis Arenaviruses (LCMV): LCMV Primary Screen - GLuc reporter signal (AID 1347086); also: series mostly up to about 57 µM; % is scaled to controls: 0 for no effect and ±100 for the full control effect; nearly all actives have a fitted effect of over 70% in size
Chain of Nucleoprotein (Lymphocytic choriomeningitis virus (strain Armstrong)) (P09992 whole entry, looked up): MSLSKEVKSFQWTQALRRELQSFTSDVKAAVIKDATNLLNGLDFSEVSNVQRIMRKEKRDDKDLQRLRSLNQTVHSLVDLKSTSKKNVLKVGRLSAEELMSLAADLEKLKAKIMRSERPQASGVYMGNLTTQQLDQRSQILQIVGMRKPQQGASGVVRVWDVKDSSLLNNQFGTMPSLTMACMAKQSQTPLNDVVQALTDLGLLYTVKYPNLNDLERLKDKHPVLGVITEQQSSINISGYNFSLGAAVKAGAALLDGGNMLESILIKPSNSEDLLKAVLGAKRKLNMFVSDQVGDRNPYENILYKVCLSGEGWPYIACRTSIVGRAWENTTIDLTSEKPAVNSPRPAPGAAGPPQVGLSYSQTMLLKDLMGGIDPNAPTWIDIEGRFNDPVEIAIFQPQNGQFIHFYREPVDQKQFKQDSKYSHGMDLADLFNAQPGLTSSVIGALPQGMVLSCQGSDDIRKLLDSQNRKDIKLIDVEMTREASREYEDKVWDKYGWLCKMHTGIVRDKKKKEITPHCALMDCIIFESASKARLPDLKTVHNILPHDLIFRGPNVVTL

[7] = molecular target: Estrogen receptor (Homo sapiens) (UniProt P03372); assay: qHTS assay for small molecule antagonists of estrogen receptor alpha signaling (AID 588513; active = well fitted curve in the direction sought with a large enough effect in the signal ratio, with a control signal flat, not every such curve was filed as active; the % refers to the signal ratio; also: % is scaled to controls: 0 for no effect and ±100 for the full control effect)
Chain of Estrogen receptor (Homo sapiens) (P03372 whole entry, looked up): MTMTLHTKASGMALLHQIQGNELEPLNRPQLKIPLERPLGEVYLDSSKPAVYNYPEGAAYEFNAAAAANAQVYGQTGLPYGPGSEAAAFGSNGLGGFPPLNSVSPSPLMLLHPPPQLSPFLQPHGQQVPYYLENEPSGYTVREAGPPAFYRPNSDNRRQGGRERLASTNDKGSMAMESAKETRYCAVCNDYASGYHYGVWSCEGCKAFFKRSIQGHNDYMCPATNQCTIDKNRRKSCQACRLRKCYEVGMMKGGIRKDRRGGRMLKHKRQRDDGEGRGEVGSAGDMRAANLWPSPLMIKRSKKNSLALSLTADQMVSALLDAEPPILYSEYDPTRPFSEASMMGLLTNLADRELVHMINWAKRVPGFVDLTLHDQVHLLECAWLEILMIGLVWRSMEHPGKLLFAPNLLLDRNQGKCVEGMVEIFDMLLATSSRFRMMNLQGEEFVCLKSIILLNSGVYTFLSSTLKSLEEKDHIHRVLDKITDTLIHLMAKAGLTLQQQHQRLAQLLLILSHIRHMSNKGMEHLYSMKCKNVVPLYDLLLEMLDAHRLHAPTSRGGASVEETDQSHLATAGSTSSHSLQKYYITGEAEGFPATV
Method in brief: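 Beta-lactamase reporter, antagonist mode, HEK 293 GripTite cells; 0.5nM E2 stimulus, 18 h, 37 C; CCF4 dye 2 h RT; fluorescence. IC50 and efficacy from Hill fits, normalized to E2 and DMSO.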

[8] = molecular target: Thyroid hormone receptor beta (Homo sapiens) (UniProt P10828); assay: qHTS assay for small molecule agonists of thyroid hormone receptor beta signaling (AID 588545)
Chain of Thyroid hormone receptor beta (Homo sapiens) (P10828 whole entry, looked up): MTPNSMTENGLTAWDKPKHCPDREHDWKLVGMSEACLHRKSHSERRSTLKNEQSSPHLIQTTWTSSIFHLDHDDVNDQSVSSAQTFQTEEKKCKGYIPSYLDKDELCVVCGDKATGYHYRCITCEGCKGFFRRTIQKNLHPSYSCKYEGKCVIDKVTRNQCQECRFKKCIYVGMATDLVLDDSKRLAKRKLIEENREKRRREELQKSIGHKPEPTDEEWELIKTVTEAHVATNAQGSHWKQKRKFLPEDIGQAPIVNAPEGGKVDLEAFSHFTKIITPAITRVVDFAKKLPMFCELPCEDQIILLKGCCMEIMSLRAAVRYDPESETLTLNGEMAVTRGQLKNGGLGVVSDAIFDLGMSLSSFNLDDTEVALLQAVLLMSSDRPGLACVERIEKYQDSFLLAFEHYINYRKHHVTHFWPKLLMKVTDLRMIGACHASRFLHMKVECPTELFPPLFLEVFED
Method in brief: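 In this cell-based screen, titrated compounds act on HEK 293 cells held in medium with 2% charcoal/dextran FBS, NEAA and pyruvate for 18 hrs at 37 C. Responses are expressed relative to T3 (10 nM) as 100% and basal DMSO as 0%.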

[9] = molecular target: Voltage-gated inwardly rectifying potassium channel KCNH2 (Homo sapiens) (UniProt Q12809); assay: qHTS Assay for Small Molecule Inhibitors of the Human hERG Channel Activity (AID 588834; active = well fitted curve in the direction sought with a large enough effect; an effect the other way counts as inactive or inconclusive;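 also: top concentration of the series differs between compounds; % is scaled to controls: 0 for no effect and ±100 for the full control effect; lower thallium flux fluorescence means stronger hERG block; nearly all actives have a fitted effect of over 50% in size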)
Method in brief: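 Thallium-flux (FluxOR) read-out on FDSS: fluorescence read 10 s before and 2 min after stimulation buffer. hERG-BacMam-transduced U2OS cells, compound exposure about 10 min. AC50 by standard Hill equation.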

[10] = qHTS assay for small molecule agonists of the antioxidant response element (ARE) signaling pathway (AID 651741; active = well fitted activation curve with a large enough effect in the signal ratio; the % refers to the signal ratio; also: potency is read from the fitted curve at half-maximal effect; as to activation: % of control where 0% means no effect)
Method in brief: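 Stably integrated ARE-beta-lactamase reporter HepG2 cells; 16 h compound incubation, 37 C; LiveBLAzer FRET substrate 2 h at room temperature; fluorescence intensity.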

[11] = qHTS assay for small molecule agonists of the antioxidant response element (ARE) signaling pathway measured by Nrf2-dependant transcriptional activity (AID 720636; active = well fitted curve in the direction sought with a large enough effect in the repeat runs; an effect the other way counts as inactive or inconclusive;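 also: HepG2 cells with an ARE-driven luciferase reporter; % of control where 0% means no effect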)
Method in brief: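 First, ARE-luc HepG2 cells attached for 6 hr at 37 C in 1% dialyzed FBS medium. Next, compound or DMSO was added and incubated 16 hr. Finally, ONE-Glo reagent was added and luminescence measured after 30 min.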

[12] = molecular target: Androgen receptor (Homo sapiens) (UniProt P10275); assay: qHTS assay for small molecule agonists of androgen receptor signaling (AID 588515; active = well fitted curve in the direction sought with a large enough effect in the signal ratio, with a control signal flat; the % refers to the signal ratio; also: % is scaled to controls: 0 for no effect and ±100 for the full control effect); details: AR-UAS-bla HEK293, beta-lactamase ratio, agonist 16 h; stronger effect = higher value
Chain of Androgen receptor (Homo sapiens) (P10275 whole entry, looked up): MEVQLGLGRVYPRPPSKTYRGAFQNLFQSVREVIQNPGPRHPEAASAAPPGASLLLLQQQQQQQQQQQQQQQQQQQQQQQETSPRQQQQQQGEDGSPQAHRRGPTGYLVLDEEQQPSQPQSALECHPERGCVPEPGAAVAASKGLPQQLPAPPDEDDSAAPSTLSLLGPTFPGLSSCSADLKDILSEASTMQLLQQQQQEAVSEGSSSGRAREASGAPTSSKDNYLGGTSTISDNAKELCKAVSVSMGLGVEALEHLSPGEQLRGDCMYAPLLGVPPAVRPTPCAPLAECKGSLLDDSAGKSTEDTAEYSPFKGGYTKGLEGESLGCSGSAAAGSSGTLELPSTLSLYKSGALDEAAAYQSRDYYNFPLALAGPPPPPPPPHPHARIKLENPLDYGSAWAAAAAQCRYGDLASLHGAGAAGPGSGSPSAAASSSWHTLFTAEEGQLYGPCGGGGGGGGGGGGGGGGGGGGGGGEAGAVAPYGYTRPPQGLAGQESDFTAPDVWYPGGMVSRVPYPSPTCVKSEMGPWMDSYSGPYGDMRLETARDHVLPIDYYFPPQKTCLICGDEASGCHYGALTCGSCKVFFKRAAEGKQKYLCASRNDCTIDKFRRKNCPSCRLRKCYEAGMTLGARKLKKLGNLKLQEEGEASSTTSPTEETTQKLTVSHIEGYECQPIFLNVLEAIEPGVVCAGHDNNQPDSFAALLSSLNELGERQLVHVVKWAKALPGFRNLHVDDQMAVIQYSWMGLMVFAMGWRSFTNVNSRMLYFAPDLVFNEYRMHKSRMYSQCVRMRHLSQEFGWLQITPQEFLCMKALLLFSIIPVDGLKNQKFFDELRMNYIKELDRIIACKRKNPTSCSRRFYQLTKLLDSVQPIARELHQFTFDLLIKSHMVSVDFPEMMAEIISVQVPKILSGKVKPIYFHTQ
Method in brief: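 Stimulation of an AR-responsive β-lactamase reporter in GripTite HEK293 cells was measured after 16 h compound exposure at 37 °C, via CCF4 fluorescence after 2 h RT. EC50 from Hill fits, normalized to R1881 at 30 nM.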

[13] = molecular target: Androgen receptor (Homo sapiens) (UniProt P10275); assay: qHTS assay for small molecule antagonists of androgen receptor signaling (AID 588516; active = well fitted curve in the direction sought with a large enough effect in the signal ratio, with a control signal flat, not every such curve was filed as active; the % refers to the signal ratio; also: % is scaled to controls: 0 for no effect and ±100 for the full control effect)
Method in brief: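 HEK293 AR-UAS-bla cells, 10% dialyzed FBS medium; cpd titration + R1881 10 nM final, 16 h 37 C; CCF4 2 h RT; FRET ratio; IC50/efficacy via Hill fit.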

[14] = molecular target: Bile acid receptor (Homo sapiens) (UniProt Q96RI1); assay: qHTS assay for small molecule antagonists of farnesoid X receptor signaling (AID 588526); also: % is scaled to controls: 0 for no effect and ±100 for the full control effect
Method in brief: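 Antagonist mode: titrated compounds tested against chenodeoxycholic acid stimulation (normalized to 50 uM CDCA and DMSO) in GeneBLAzer HEK293T cells for 16 h. Beta-lactamase read by CCF4 fluorescence; IC50 from Hill fits.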

[15] = qHTS assay for small molecule antagonists of peroxisome proliferator-activated receptor delta signaling (AID 588535; active = well fitted inhibition curve with a large enough effect in the signal ratio, with a control signal flat, not every such curve was filed as active; the % refers to the signal ratio;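 as to max response: cells co-treated with a PPAR-delta agonist as stimulator during compound exposure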); details: HEK293T PPARd-UAS-bla, beta-lactamase FRET ratio, 18 h; 460 nm channel
Method in brief: (§1)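 Fluorescence from CCF4-loaded GeneBLAzer PPAR-delta-UAS-bla HEK293T cells (2 hrs RT loading) quantified reporter inhibition after an 18 hr, 37 C compound exposure across a titration.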

[16] = molecular target: Peroxisome proliferator-activated receptor delta (Homo sapiens) (UniProt Q03181); assay: as above
Method in brief: as §1

[17] = molecular target: Peroxisome proliferator-activated receptor gamma (Homo sapiens) (UniProt P37231); assay: qHTS assay for small molecule agonists of peroxisome proliferator-activated receptor gamma signaling (AID 588536; active = well fitted curve in the direction sought with a large enough effect in the signal ratio, with a control signal flat, not every such curve was filed as active; the % refers to the signal ratio;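 also: 0% = DMSO basal wells and 100% = rosiglitazone at 2 µM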)
Chain of Peroxisome proliferator-activated receptor gamma (Homo sapiens) (P37231 whole entry, looked up): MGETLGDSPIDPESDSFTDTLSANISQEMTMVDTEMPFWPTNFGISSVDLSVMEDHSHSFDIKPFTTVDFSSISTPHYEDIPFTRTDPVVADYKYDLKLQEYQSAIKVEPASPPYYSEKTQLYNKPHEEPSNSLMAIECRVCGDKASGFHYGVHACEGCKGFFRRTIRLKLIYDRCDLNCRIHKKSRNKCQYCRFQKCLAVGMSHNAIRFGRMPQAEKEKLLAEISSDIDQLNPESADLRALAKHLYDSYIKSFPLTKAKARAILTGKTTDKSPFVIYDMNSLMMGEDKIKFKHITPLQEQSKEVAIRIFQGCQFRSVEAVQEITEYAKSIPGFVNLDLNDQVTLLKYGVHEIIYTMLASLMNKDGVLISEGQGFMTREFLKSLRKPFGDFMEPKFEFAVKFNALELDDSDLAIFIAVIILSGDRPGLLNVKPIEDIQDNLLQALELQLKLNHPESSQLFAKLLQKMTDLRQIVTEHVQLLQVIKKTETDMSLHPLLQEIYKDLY
Method in brief: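 Beta-lactamase reporter read-out: CCF4 fluorescence (ex 405, em 460/530 nm) after 2 h at RT. HEK293 GeneBLAzer cells were treated for 16 h at 37 C. Hill fits gave EC50 and efficacy versus 2 uM rosiglitazone (100%) and DMSO (0%).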

[18] = molecular target: Vitamin D3 receptor (Homo sapiens) (UniProt P11473); assay: qHTS assay for small molecule antagonists of vitamin D receptor signaling (AID 588541)
Chain of Vitamin D3 receptor (Homo sapiens) (P11473 whole entry, looked up): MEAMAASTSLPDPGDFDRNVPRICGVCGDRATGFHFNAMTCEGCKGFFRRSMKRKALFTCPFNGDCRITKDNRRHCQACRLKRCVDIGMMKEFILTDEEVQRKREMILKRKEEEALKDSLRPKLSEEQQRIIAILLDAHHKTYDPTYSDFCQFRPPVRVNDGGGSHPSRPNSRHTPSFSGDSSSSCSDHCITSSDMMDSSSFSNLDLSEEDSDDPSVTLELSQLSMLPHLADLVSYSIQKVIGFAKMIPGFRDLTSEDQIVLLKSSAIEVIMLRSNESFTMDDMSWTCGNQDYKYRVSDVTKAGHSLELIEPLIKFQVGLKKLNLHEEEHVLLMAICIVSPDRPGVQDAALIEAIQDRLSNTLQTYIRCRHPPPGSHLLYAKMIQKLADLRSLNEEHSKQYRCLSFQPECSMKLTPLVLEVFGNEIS
Method in brief: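 VDR-UAS-bla HEK293T cells in 2% charcoal-stripped FBS were stimulated with 1-alpha,25-dihydroxyvitamin D3 (3 nM final) plus compound for 16 h at 37 C. The beta-lactamase CCF4 readout was normalized to 50 nM agonist and DMSO, and Hill fits gave IC50.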

[19] = molecular target: Vitamin D3 receptor (Homo sapiens) (UniProt P11473); assay: qHTS assay for small molecule agonists of vitamin D receptor signaling (AID 588543);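 also: 0% = DMSO basal and 100% = reference agonist control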
Method in brief: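 β-lactamase reporter, VDR-UAS-bla HEK293T, agonist mode. Cells plated 5 h at 37 °C, compound titration 16 h at 37 °C, CCF4 dye 2 h RT, ratio 460/530 nm. Hill fit → EC50, efficacy vs 50 nM 1α,25-(OH)2D3.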

[20] = qHTS assay for small molecule agonists of retinoid X receptor alpha signaling (AID 588544); details: HEK293T RXRa-UAS-bla, beta-lactamase reporter, 18 h; 530 nm emission;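 as to activation: 0% = DMSO basal wells and 100% = reference agonist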
[21] = molecular target: Retinoic acid receptor RXR-alpha (Homo sapiens) (UniProt P19793); assay: as above
Chain of Retinoic acid receptor RXR-alpha (Homo sapiens) (P19793 whole entry, looked up): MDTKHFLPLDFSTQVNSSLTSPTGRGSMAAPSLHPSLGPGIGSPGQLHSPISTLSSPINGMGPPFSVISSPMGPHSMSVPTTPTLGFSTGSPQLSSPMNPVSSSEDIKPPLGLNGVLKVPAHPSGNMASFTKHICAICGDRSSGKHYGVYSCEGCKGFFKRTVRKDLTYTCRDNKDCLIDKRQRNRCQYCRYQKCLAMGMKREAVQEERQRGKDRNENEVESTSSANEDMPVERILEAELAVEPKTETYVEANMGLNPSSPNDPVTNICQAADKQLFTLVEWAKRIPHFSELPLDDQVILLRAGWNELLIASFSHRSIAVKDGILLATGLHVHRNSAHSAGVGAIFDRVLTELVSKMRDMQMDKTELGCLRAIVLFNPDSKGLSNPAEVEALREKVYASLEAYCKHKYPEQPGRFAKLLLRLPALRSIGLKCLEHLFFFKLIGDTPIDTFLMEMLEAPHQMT

[22] = qHTS assay for small molecule antagonists of retinoid X receptor alpha signaling (AID 588546; active = well fitted inhibition curve with a large enough effect in the signal ratio, with a control signal flat, not every such curve was filed as active; the % refers to the signal ratio); details: HEK293T RXRa-UAS-bla, beta-lactamase ratio, antagonist mode; measured here: W530 green channel, cytotoxicity proxy
Method in brief: (§2)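 Beta-lactamase reporter inhibition, read as CCF4 fluorescence ratio (ex 405, em 460/530 nm) after 2 h at RT. HEK293T UAS-bla cells, 2500/well, were stimulated with 9-cis-RA at 500 or 100 nM final alongside test compound for 18 h at 37 C.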

[23] = molecular target: Retinoic acid receptor RXR-alpha (Homo sapiens) (UniProt P19793); assay: as above; details: HEK293T RXRa-UAS-bla, beta-lactamase ratio, antagonist mode
Method in brief: as §2

[24] = molecular target: Thyroid hormone receptor beta (Homo sapiens) (UniProt P10828); assay: qHTS assay for small molecule antagonists of thyroid hormone receptor beta signaling (AID 588547; active = well fitted inhibition curve with a large enough effect in the signal ratio, with a control signal flat, not every such curve was filed as active; the % refers to the signal ratio); details: TR-UAS-bla HEK293, beta-lactamase ratio, antagonist mode, 18 h
Method in brief: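 TR-UAS-bla GripTite HEK293 cells in 2% charcoal/dextran FBS medium; compounds 0.59 nM to 92 uM with T3 at 0.4nM final, 18 h at 37 C. Beta-lactamase read by CCF4 fluorescence (460/530 nm); Hill fits gave IC50 and efficacy.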

[25] = qHTS assay for environmental chemicals that activate the Aryl hydrocarbon Receptor (AhR) signaling pathway (AID 651777; active = well fitted curve in the direction sought with a large enough effect; an effect the other way counts as inactive or inconclusive; also: % of control where 0% means no effect; nearly all actives have a fitted effect of over 15% in size); details: 1A2-DRE human hepatoma cells, luciferase, 24 h; activation: stronger effect = higher value
Method in brief: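 AhR activation is scored as a rise in luciferase from a stable DRE–CYP1A2 promoter construct in human hepatoma cells. Treatment lasts 24 hr at 37 C; detection uses One-Glo after 30 min at room temperature.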

[26] = molecular target: Peroxisome proliferator-activated receptor alpha (Homo sapiens) (UniProt Q07869); assay: qHTS assay for small molecule agonists of the peroxisome proliferator-activated receptor alpha (PPARalpha) signaling pathway (AID 651778; active = well fitted curve in the direction sought with a large enough effect; an effect the other way counts as inactive or inconclusive; also: % of control where 0% means no effect); details: PathHunter PPARalpha complementation, chemiluminescence, 6 h; stronger effect = higher value
Method in brief: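 Enzyme-fragment complementation assay in which ligand-bound PPARalpha translocates and forms an active enzyme that generates chemiluminescence. Cells were plated overnight, exposed to compound for 6 hr at 37 C, and then given detection reagent for 60 min at room temperature.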

[27] = qHTS assay for small molecule agonists of the antioxidant response element (ARE) signaling pathway measured by Nrf2-dependant transcriptional activity - cell viability counter screen (AID 720653; active = well fitted curve in the direction sought with a large enough effect in the repeat runs; an effect the other way counts as inactive or inconclusive; also: % is scaled to controls: 0 for no effect and ±100 for the full control effect); details: ARE-bla HepG2 viability, CellTiter-Glo ATP luminescence, 16 h; max response: stronger effect = lower value
Method in brief: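 ARE-bla HepG2 cells treated with compounds for 16 h at 37C; this counter screen measures viability as intracellular ATP by CellTiter-Glo luminescence after 30 min at room temperature.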

[28] = qHTS assay for cell viability of HEK293 cells (AID 743288; active = well fitted curve in the direction sought with a large enough effect; an effect the other way counts as inactive or inconclusive; also: % is scaled to controls: 0 for no effect and ±100 for the full control effect; nearly all actives have a fitted effect of over 50% in size); details: ATP luminescence (CellTiter-Glo), 18 h; max response: stronger effect = lower value
Method in brief: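 ATP luminescence (CellTiter-Glo) reports metabolically competent cell number after parental HEK293 cells, 2,000/well, were treated with DMSO-dissolved compounds for 18 h at 37 C; reagent incubation 30 min, room temperature.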

[29] = qHTS assay for cell viability of the p53RE-bla HCT-116 cell line (AID 743292; active = well fitted curve in the direction sought with a large enough effect; an effect the other way counts as inactive or inconclusive; also: % is scaled to controls: 0 for no effect and ±100 for the full control effect; nearly all actives have a fitted effect of over 55% in size)
Method in brief: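 Quantitative high-throughput format: compounds in DMSO were pinned onto p53RE-bla HCT-116 cells (4,000/well) and incubated 16 h at 37 C. Total intracellular ATP, read by CellTiter-Glo luminescence, reflects viable cell number.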

[30] = molecular target: Nuclear receptor subfamily 1 group I member 2 (Rattus norvegicus) (UniProt Q9R1A7); assay: qHTS assay for small molecule activators of the rat pregnane X receptor (rPXR) signaling pathway (AID 651751; call rule not given here; also: 0% is about no effect); details: rPXR reporter cells, luciferase (One-Glo), 24 h
[31] = qHTS assay for small molecule activators of the human pregnane X receptor (PXR) signaling pathway (AID 720659; call rule not given here; also: 0% is about no effect)

O=C(O)c1cc(O)c2ccccc2c1O
inactive: activation [1] 1.64% | Potency [2] | Potency [3] | Potency [4] | Potency [5] | Potency [6]

C[C@H](CCC(=O)O)[C@H]1CC[C@H]2[C@@H]3CC[C@@H]4C[C@H](O)CC[C@]4(C)[C@H]3CC[C@]12C
inactive: Potency [7] | Potency [8] | Potency [9] | Potency [11] | Potency [3] | Potency [4] | Potency [5] | Potency [6]
active: Potency [10] 26.6 µM and 19.3 µM

Cc1ccc(C)c2ccccc12
22.6%: max response [15]
inactive: activation [12] 26.3% | outcome [13] | Potency [14] | activation [1] -1.23% | Potency [2] | outcome [16] | outcome [17] | outcome [18] | Potency [19] | outcome [21] | Potency [8] | max response [23] 3.54% | activity change % (negative = inhibition) [24] -0.662% | Potency [10] | activation [25] 1.38% | max response [26] -1.64% | Potency [11] | max response [27] -14.6% | max response [28] -1.65% | outcome [29] | Potency [3] | Potency [4] | Potency [5] | Potency [6] | max response [30] -3.33% | outcome [31]
-5.36%: max response [22]
-18.4%: max response [20]
